Test results reported in PubChem BioAssay (NCATS).
Results filed as inconclusive are left out. Calls of active or inactive are those of the source. Calls follow the shape of the dose curve; as a rule, active = well fitted inhibition curve with a large enough effect; inconclusive = small, poorly fitted or top-dose-only effect; inactive = flat fitted curve, though single readings scatter.

target: Lysine-specific demethylase 5B (Homo sapiens) (UniProt Q9UGL1); test: Optimization screen for KDM5B Histone Demethylases FDH coupled qHTS against the LOPAC library (AID 1347166); details: KDM5B demethylation, FDH-coupled NADH fluorescence (FDH is formaldehyde dehydrogenase); series mostly up to 57.5 µM
Summary of the method: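 KDM5BDeltaAP (200nM final) in 50mM HEPES pH 7.5, 0.01% Tween-20 was preincubated with compound for 10 min at room temperature. A substrate mix of 12.5uM H3K4Me3, 25uM a-ketoglutarate, ascorbate, Fe2+, NAD+ and formaldehyde dehydrogenase was then added. NADH fluorescence (340/450 nm) was read initially and after 30 min.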

Sequence of Lysine-specific demethylase 5B (Homo sapiens) (Q9UGL1 whole entry, looked up): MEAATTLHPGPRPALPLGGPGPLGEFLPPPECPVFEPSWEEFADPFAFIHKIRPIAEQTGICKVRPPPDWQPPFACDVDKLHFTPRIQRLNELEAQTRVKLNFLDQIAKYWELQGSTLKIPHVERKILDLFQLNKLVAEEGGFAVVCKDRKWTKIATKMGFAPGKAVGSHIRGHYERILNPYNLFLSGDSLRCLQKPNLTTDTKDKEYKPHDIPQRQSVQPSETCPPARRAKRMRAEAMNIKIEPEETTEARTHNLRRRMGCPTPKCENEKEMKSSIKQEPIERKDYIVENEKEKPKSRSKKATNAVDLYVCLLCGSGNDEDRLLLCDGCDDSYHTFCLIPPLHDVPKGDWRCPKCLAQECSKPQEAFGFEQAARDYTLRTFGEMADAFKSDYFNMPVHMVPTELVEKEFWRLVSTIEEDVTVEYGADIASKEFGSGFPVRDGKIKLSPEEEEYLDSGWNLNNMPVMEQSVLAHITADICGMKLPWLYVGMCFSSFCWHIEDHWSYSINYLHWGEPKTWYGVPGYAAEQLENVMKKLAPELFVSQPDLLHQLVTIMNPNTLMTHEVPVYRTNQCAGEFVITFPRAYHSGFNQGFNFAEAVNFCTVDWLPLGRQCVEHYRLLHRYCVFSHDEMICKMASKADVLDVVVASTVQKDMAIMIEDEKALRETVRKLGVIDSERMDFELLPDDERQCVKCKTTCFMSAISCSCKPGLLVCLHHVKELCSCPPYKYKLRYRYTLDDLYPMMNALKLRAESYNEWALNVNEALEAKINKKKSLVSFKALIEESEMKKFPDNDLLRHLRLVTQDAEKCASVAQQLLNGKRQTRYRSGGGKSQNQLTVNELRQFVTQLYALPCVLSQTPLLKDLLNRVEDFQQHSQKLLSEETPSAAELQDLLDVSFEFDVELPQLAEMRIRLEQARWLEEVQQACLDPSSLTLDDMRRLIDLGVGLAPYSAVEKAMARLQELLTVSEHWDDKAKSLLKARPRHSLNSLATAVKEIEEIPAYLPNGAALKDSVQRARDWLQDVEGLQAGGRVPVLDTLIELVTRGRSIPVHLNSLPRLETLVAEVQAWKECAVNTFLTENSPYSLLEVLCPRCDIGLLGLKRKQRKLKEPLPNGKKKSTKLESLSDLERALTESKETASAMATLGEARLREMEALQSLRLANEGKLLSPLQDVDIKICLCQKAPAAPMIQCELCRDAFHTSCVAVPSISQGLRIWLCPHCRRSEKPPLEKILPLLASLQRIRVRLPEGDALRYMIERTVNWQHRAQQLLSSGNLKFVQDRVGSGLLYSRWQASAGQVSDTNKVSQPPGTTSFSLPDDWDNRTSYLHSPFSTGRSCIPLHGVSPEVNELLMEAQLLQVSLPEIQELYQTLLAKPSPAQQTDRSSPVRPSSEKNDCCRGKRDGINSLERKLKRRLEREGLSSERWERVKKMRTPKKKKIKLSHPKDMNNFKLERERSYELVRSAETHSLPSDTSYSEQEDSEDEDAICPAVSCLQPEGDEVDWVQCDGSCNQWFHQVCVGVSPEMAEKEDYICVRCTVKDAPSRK

SMILES	outcome
COc1ccc(C(=O)N2CCCC2=O)cc1	inactive
COC(=O)C1=CCCN(C)C1	inactive
NC(=O)CN1CCCC1=O	inactive
